Results reported in PubChem BioAssay (Tox21).
Unmarked numbers belong to inactive results. Inconclusive results are not listed. A call without a number means that no potency is given here. Active and inactive are the calls of the source. Unless noted, the call rests on the fitted dose curve; in most records, active means well fitted curve in the direction sought with a large enough effect in the repeat runs; inconclusive means weak or mixed curves; inactive means no such curve, though single readings can be large; an effect the other way counts as inactive or inconclusive.

How the values were obtained:
[1] = qHTS assay to identify small molecule agonists of the hypoxia (HIF-1) signaling pathway - cell viability counter screen (AID 1224844; calls by dose curve; further: nearly all actives have a fitted effect of over 50% in size)
Procedure, shortened: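 Same wells as the HIF-1 reporter screen; ME-180 cells carrying HRE-bla, 17 hr treatment at 37C; CellTiter-Glo luminescence read after 30 min at room temperature.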

[2] = qHTS assay to identify small molecule agonists of H2AX (AID 1224845; active means well fitted activation curve with a large enough effect in the signal ratio in the repeat runs, not every such curve was filed as active; the % refers to the signal ratio)
Procedure, shortened: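 Wild-type CHO-K1 cells plated overnight, then exposed 3 hr at 37C to compounds at 15 concentrations (0.76% DMSO). Lysed, then HTRF anti-pH2AX(S139)-cryptate/anti-H2AX-d2 detection after 24 hr at room temperature; emissions 665 and 620 nm.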

[3] = qHTS assay to identify small molecule agonists of H2AX - cell viability counter screen (AID 1224847; calls by dose curve; further: top concentration of the series differs between compounds; nearly all actives have a fitted effect of over 30% in size)
Procedure, shortened: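 Counter-screen for viability: CellTiter-Glo ATP luminescence read after 3 h compound treatment (15-point titration, 0.76% DMSO final) of CHO-K1 cells at 37C, with 30 min room-temperature reagent incubation.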

[4] = qHTS RealTime-Glo MT Cell Viability Assay in HepG2 cells - 24 hour (AID 1224867); further: nearly all actives have a fitted effect of over 50% in size
Procedure, shortened: (§1)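 Tox21 10K library screened in qHTS format on HepG2 cells carrying RealTime-Glo reagents. Compounds were added after a 5 h preincubation, and the luminescent signal from continuous culture was measured repeatedly during 40 h treatment.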

[5] = qHTS RealTime-Glo MT Cell Viability Assay in HEK293 cells - 32 hour (AID 1224868); further: nearly all actives have a fitted effect of over 50% in size; further: potency means the concentration at half of the fitted maximal effect
Procedure, shortened: (§2)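 Luminescence generated by NanoLuc from substrate produced by living HEK293 cells served as the viability signal. Each value reflects the reading at its stated time point during continuous 40 h compound exposure at 37 C.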

[6] = A CellTox Green Cytotoxicity Assay to monitor cytotoxicity in HEK293 cells - 0 hour (AID 1224869); further: nearly all actives have a fitted effect of over 50% in size
Procedure, shortened: (§3)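 Homogeneous no-lysis format: HEK293 cell suspension mixed with CellTox Green reagent, seeded, incubated 5 h at 37 C/5% CO2, then dosed by pintool with compound in DMSO.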

[7] = qHTS RealTime-Glo MT Cell Viability Assay in HepG2 cells - 40 hour (AID 1224870); further: nearly all actives have a fitted effect of over 50% in size
Procedure, shortened: (§4)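 HepG2 cells mixed with RealTime-Glo MT reagents (NanoLuc plus cell-permeant prosubstrate) were seeded at 600 cells/well, incubated 5 h at 37 C/5% CO2, then pinned with compounds in DMSO; nonlytic luminescence tracked viability during 40 h treatment.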

[8] = A CellTox Green Cytotoxicity Assay to monitor cytotoxicity in HEK293 cells - 40 hour (AID 1224871); further: nearly all actives have a fitted effect of over 45% in size; further: potency means the concentration at half of the fitted maximal effect
Procedure, shortened: as §3

[9] = qHTS RealTime-Glo MT Cell Viability Assay in HEK293 cells - 16 hour (AID 1224872)
Procedure, shortened: as §2

[10] = qHTS RealTime-Glo MT Cell Viability Assay in HepG2 cells - 8 hour (AID 1224873); further: nearly all actives have a fitted effect of over 55% in size
Procedure, shortened: as §4

[11] = qHTS RealTime-Glo MT Cell Viability Assay in HEK293 cells - 40 hour (AID 1224874); details: RealTime-Glo luminescence; max response: hits give low values; further: nearly all actives have a fitted effect of over 50% in size; further: potency means the concentration at half of the fitted maximal effect
Procedure, shortened: (§5)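 Measured as luminescence from the same continuously cultured HEK293 wells at successive time points (0, 8, 16, 24, 32, 40 h) after compound addition. Reagent present from seeding; dosing at 5 h; incubation 37 C.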

[12] = A CellTox Green Cytotoxicity Assay to monitor cytotoxicity in HEK293 cells - 24 hour (AID 1224875); further: series mostly up to about 77 µM; nearly all actives have a fitted effect of over 45% in size
Procedure, shortened: as §3

[13] = A CellTox Green Cytotoxicity Assay to monitor cytotoxicity in HepG2 cells - 16 hour (AID 1224876); further: nearly all actives have a fitted effect of over 45% in size
Procedure, shortened: (§6)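 Fluorescent DNA-binding dye, 600 HepG2 cells/well, 5 h preincubation then compound in DMSO; same plates read at 0–40 h, 37 C.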

[14] = qHTS RealTime-Glo MT Cell Viability Assay in HepG2 cells - 32 hour (AID 1224877); further: nearly all actives have a fitted effect of over 55% in size
Procedure, shortened: as §1

[15] = A CellTox Green Cytotoxicity Assay to monitor cytotoxicity in HepG2 cells - 24 hour (AID 1224878); further: nearly all actives have a fitted effect of over 45% in size
Procedure, shortened: as §6

[16] = qHTS RealTime-Glo MT Cell Viability Assay in HEK293 cells - 0 hour (AID 1224880)
Procedure, shortened: as §5

[17] = qHTS assay to identify small molecule antagonists of the estrogen related receptor (ERR) signaling pathway from Tox21 library (AID 1224848); further: nearly all actives have a fitted effect of over 50% in size
Procedure, shortened: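 Tox21 10K compounds in DMSO tested for ERR pathway antagonism in NTP's ERR cell line; 18 h, 37 C exposure; ONE-Glo luminescence.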

[18] = A CellTox Green Cytotoxicity Assay to monitor cytotoxicity in HepG2 cells - 40 hour (AID 1224879); further: nearly all actives have a fitted effect of over 40% in size; further: potency means the concentration at half of the fitted maximal effect
Procedure, shortened: as §6

[19] = qHTS assay to identify small molecule agonists of the hypoxia (HIF-1) signaling pathway (AID 1224846; active means well fitted activation curve with a large enough effect in the signal ratio in the repeat runs, not every such curve was filed as active; the % refers to the signal ratio)
Procedure, shortened: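 In ME-180 cells bearing an HRE-bla construct, 17 h treatment with DMSO-dissolved compounds at 37C was followed by CCF4-AM loading to quantify reporter induction.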

Compound | Potency [1] | Potency [2] | outcome [3] | outcome [4] | Potency [5] | outcome [6] | Potency [7] | Potency [8] | Potency [9] | outcome [10] | max response [11] [%] | outcome [12] | outcome [13] | Potency [14] | outcome [15] | Potency [16] | Potency [17] | Potency [18] | outcome [19] | Potency [11]
NC(=O)Cc1cccc2ccccc12 | inactive | inactive | inactive | inactive | inactive | inactive | inactive | inactive | inactive | inactive | 2.56 | inactive | inactive | inactive | inactive | inactive |  |  |  | 
CN(C)C(=O)Oc1ccc[n+](C)c1 | inactive | inactive | inactive |  |  | inactive | inactive | inactive |  | inactive | 5.97 | inactive | inactive | inactive | inactive | inactive | inactive | inactive |  | 
CC(C)(C)OC(=O)c1cccc(N)c1 | inactive | inactive | inactive | inactive |  | inactive | inactive | inactive | inactive | inactive | -10 | inactive | inactive | inactive | inactive | inactive |  |  |  | 
CCC1C(=O)OCC1Cc1cncn1C (stereo not drawn) | inactive | inactive | inactive |  | inactive | inactive | inactive | inactive | inactive | inactive | 0.511 | inactive | inactive | inactive | inactive | inactive |  | inactive |  | 
O=C(O)Cc1csc(-c2ccc(Cl)cc2)n1 | inactive | inactive | inactive | inactive | inactive | inactive | inactive | inactive | inactive | inactive | 1.2 | inactive | inactive | inactive | inactive | inactive |  |  |  | 
NCCCC(N)(C(=O)O)C(F)F (stereo not drawn) | inactive | inactive | inactive | inactive |  | inactive | inactive | inactive |  | inactive | 0.24 | inactive | inactive | inactive | inactive | inactive |  | inactive |  | 
CN(C)CCN(C)CCN(C)C | inactive | inactive | inactive |  | inactive | inactive |  | inactive | inactive | inactive | 4.88 | inactive | inactive | inactive | inactive | inactive |  | inactive |  | 
COc1cc(-c2ccc(=O)[nH]n2)ccc1OC(F)F | inactive | inactive | inactive | inactive |  | inactive | inactive | inactive |  | inactive | -5.19 | inactive | inactive | inactive | inactive | inactive |  |  |  | 
CCC(C)(CN(C)C)OC(=O)c1ccccc1 (stereo not drawn) | inactive | inactive | inactive | inactive | inactive | inactive | inactive | inactive | inactive | inactive | 12.1 | inactive | inactive | inactive | inactive | inactive |  | inactive |  | 
O=C(c1ccccc1O)c1ccccc1O | inactive |  | inactive | inactive |  | inactive | inactive | 48.5 µM (active) |  | inactive |  | inactive | inactive | inactive | inactive | inactive |  | inactive |  | 
CCOc1ccc2nc(S(N)(=O)=O)sc2c1 | inactive |  |  |  |  | inactive |  | inactive | inactive | inactive | 6.72 | inactive | inactive | inactive | inactive | inactive |  | inactive | inactive | 
CC(=O)O[C@@]12CO[C@@H]1C[C@H](O)[C@@]1(C)C(=O)[C@H](O)C3=C(C)[C@@H](OC(=O)[C@H](O)[C@@H](NC(=O)OC(C)(C)C)c4ccccc4)C[C@@](O)([C@@H](OC(=O)c4ccccc4)[C@H]21)C3(C)C | inactive | inactive |  | inactive | 47.7 nM (active) | inactive |  | inactive |  | inactive |  | inactive | inactive | inactive |  | inactive |  | 6 nM (active) |  | 33.8 nM (active)
